Data as given in PubChem BioAssay (NCI).
Compounds without any hit were thinned out: in the full panel of roughly 79,000, 15% have a hit. Values without a mark were called inactive. The source made the active and inactive calls. No stated cut-off is given here; in the data, active means growth inhibition above about 70%; inactive means the rest.

Experiments:
[1] = NCI Yeast Anticancer Drug Screen. Data for the rad52 strain (AID 147);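 further: 0% = growth of vehicle-treated control cultures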; settings: S. cerevisiae rad52 mutant growth inhibition, hits give high values
In short: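 Vehicle-treated cultures served as the reference for growth inhibition of compound-exposed yeast bearing a DNA repair mutation.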

[2] = NCI Yeast Anticancer Drug Screen. Data for the wt1 strain (AID 149);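 further: 0% = growth of vehicle-treated wt1 cultures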; settings: S. cerevisiae wt1 strain (SPY 50644) growth inhibition, hits give high values
In short: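 Using yeast strain wt1, compound-induced growth inhibition was determined against vehicle-treated cultures.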

[3] = NCI Yeast Anticancer Drug Screen. Data for the rad50EPP+ strain (AID 151);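 further: 0% = growth of vehicle-treated control cultures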; settings: S. cerevisiae rad50 mutant strain, hits give high values
In short: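 In this screen, rad50EPP+ yeast were exposed to compounds. Growth inhibition was scored against vehicle-treated controls.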

[4] = NCI Yeast Anticancer Drug Screen. Data for the mgt1 strain (AID 153); settings: S. cerevisiae mgt1 mutant growth inhibition, hits give high values
In short: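 mgt1 strain exposed; growth vs vehicle control recorded as inhibition.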

[5] = NCI Yeast Anticancer Drug Screen. Data for the rad50 strain (AID 155);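 further: 0% = growth of vehicle-only cultures of the same strain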; settings: S. cerevisiae rad50 strain growth inhibition, hits give high values
In short: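 Relative growth inhibition (compound vs vehicle) was measured in yeast with a defined repair-gene alteration.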

[6] = NCI Yeast Anticancer Drug Screen. Data for the mec2-1 strain (AID 157); settings: S. cerevisiae mec2-1 strain, hits give high values
In short: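 Vehicle-treated cultures served as reference for growth inhibition of compound-exposed mec2-1 yeast.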

[7] = NCI Yeast Anticancer Drug Screen. Data for the rad14 strain (AID 159);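 further: 0% = growth of vehicle-treated control cultures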; settings: S. cerevisiae rad14 strain growth inhibition, hits give high values
In short: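 Screen for anticancer potential: a yeast strain altered in DNA damage repair is grown with compound, and reduced growth is quantified against vehicle controls.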

[8] = NCI Yeast Anticancer Drug Screen. Data for the sgs1 mgt1 strain (AID 161);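 further: 0% = growth of cultures given vehicle only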; settings: S. cerevisiae sgs1 mgt1 strain, at 5.0 µM (retest, dose inferred, filed as 0.5), hits give high values
In short: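 Inhibition of yeast growth, normalised to vehicle-treated controls, is reported for a strain bearing genetic alterations in DNA damage repair.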

[9] = NCI Yeast Anticancer Drug Screen. Data for the CLN2oe strain (AID 163);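 further: 0% = growth of vehicle-only control cultures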; settings: S. cerevisiae CLN2oe strain, hits give high values
In short: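 Inhibition relative to vehicle-treated yeast is reported. Cells: strain with genetic alteration in cell-cycle control, grown with compound.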

[10] = NCI Yeast Anticancer Drug Screen. Data for the cln2 rad14 strain (AID 165);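 further: 0% = growth equal to vehicle treated cultures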; settings: S. cerevisiae cln2 rad14 strain, at 5.0 µM (retest, dose inferred, filed as 0.5), hits give high values
In short: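 Each compound was tested on cln2 rad14 yeast. Inhibition of growth was calculated against vehicle-exposed controls.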

[11] = NCI Yeast Anticancer Drug Screen. Data for the bub3 strain (AID 167); settings: S. cerevisiae bub3 mutant strain, hits give high values
In short: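 Screening used yeast with an engineered genetic alteration affecting cell cycle control. Compound-exposed cultures were compared with vehicle cultures, and reduced growth was taken as inhibition.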

[12] = NCI Yeast Anticancer Drug Screen. Data for the wt2 strain (AID 169);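 further: 0% = growth of vehicle-treated yeast cultures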; settings: S. cerevisiae wt2 strain growth inhibition, hits give high values
In short: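 Inhibition of yeast growth was determined after compound treatment, normalised to controls receiving only vehicle.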

[13] = NCI Yeast Anticancer Drug Screen. Data for the mlh1 strain (AID 171);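 further: 0% = growth of vehicle-treated control cultures of the same strain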; settings: S. cerevisiae mlh1 strain growth inhibition, hits give high values
In short: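 Vehicle-normalised growth inhibition of a repair- or checkpoint-altered yeast strain following compound treatment.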

[14] = NCI Yeast Anticancer Drug Screen. Data for the sgs1 strain (AID 173);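 further: 0% = growth of vehicle-only control cultures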; settings: S. cerevisiae sgs1 mutant, hits give high values
In short: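 Screen format: yeast with repair or checkpoint alterations, compound exposure, growth read relative to vehicle.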

[15] = NCI Yeast Anticancer Drug Screen. Data for the mlh1 rad18 strain (AID 175); settings: S. cerevisiae mlh1 rad18 strain growth inhibition, hits give high values
In short: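 Vehicle-treated cultures served as the reference for growth inhibition in a yeast strain carrying DNA damage repair alterations exposed to each compound.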

[16] = NCI Yeast Anticancer Drug Screen. Data for the rad18 strain (AID 177); settings: S. cerevisiae rad18 mutant growth inhibition, hits give high values
In short: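 Test articles were incubated with altered yeast defective in DNA damage repair. Results are given as inhibition of growth versus vehicle.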

[17] = at 5.0 µM (retest, dose inferred, filed as 0.5)
[18] = at 50.0 µM (retest, dose inferred, filed as 5.0)

N#C/C(=C/c1c(Cl)cccc1Cl)C(N)=O
growth inhibition ([1]; at 1.2 µM): 0%
growth inhibition ([1]; at 3.7 µM): 5%
growth inhibition ([1]; at 11.0 µM): 13%
growth inhibition ([1]; at 33.0 µM): 63%
growth inhibition ([1]; at 100.0 µM): 96% (active)
growth inhibition ([2]; at 1.2 µM): 13%
growth inhibition ([2]; at 3.7 µM): 13%
growth inhibition ([2]; at 11.0 µM): 10%
growth inhibition ([2]; at 33.0 µM): 47%
growth inhibition ([2]; at 100.0 µM): 96% (active)
growth inhibition ([3]; at 1.2 µM): -24%
growth inhibition ([3]; at 3.7 µM): -29%
growth inhibition ([3]; at 11.0 µM): -30%
growth inhibition ([3]; at 33.0 µM): -24%
growth inhibition ([3]; at 100.0 µM): 57%
growth inhibition ([4]; at 1.2 µM): -4%
growth inhibition ([4]; at 3.7 µM): -15%
growth inhibition ([4]; at 11.0 µM): 1%
growth inhibition ([4]; at 33.0 µM): 63%
growth inhibition ([4]; at 100.0 µM): 98% (active)
growth inhibition ([5]; at 1.2 µM): -10%
growth inhibition ([5]; at 3.7 µM): 3%
growth inhibition [5, 17]: 47%
growth inhibition ([5]; at 11.0 µM): 3%
growth inhibition ([5]; at 33.0 µM): 69%
growth inhibition ([5]; at 50.0 µM): 77.2% (active)
growth inhibition ([5]; at 100.0 µM): 97% (active)
growth inhibition ([6]; at 1.2 µM): -26%
growth inhibition ([6]; at 3.7 µM): -8%
growth inhibition [6, 17]: 46%
growth inhibition ([6]; at 11.0 µM): -7%
growth inhibition ([6]; at 33.0 µM): 58%
growth inhibition ([6]; at 50.0 µM): 74.8% (active)
growth inhibition ([6]; at 100.0 µM): 97% (active)
growth inhibition ([7]; at 1.2 µM): -3%
growth inhibition ([7]; at 3.7 µM): -15%
growth inhibition ([7]; at 11.0 µM): -1%
growth inhibition ([7]; at 33.0 µM): 55%
growth inhibition ([7]; at 100.0 µM): 97% (active)
growth inhibition [8]: -1%
growth inhibition ([9]; at 1.2 µM): 9%
growth inhibition ([9]; at 3.7 µM): -2%
growth inhibition ([9]; at 11.0 µM): 3%
growth inhibition ([9]; at 33.0 µM): 18%
growth inhibition ([9]; at 100.0 µM): 81% (active)
growth inhibition [10]: 45%
growth inhibition ([11]; at 1.2 µM): -5%
growth inhibition ([11]; at 3.7 µM): 4%
growth inhibition [11, 17]: 37%
growth inhibition ([11]; at 11.0 µM): 14%
growth inhibition ([11]; at 33.0 µM): 65%
growth inhibition [11, 18]: 96% (active)
growth inhibition ([11]; at 100.0 µM): 97% (active)
growth inhibition ([12]; at 1.2 µM): -16%
growth inhibition ([12]; at 3.7 µM): -2%
growth inhibition ([12]; at 11.0 µM): -2%
growth inhibition ([12]; at 33.0 µM): 58%
growth inhibition ([12]; at 100.0 µM): 96% (active)
growth inhibition ([13]; at 1.2 µM): -16%
growth inhibition ([13]; at 3.7 µM): -15%
growth inhibition ([13]; at 11.0 µM): 0%
growth inhibition ([13]; at 33.0 µM): 71% (active)
growth inhibition ([13]; at 100.0 µM): 97% (active)
growth inhibition ([14]; at 1.2 µM): 15%
growth inhibition ([14]; at 3.7 µM): 9%
growth inhibition ([14]; at 11.0 µM): 21%
growth inhibition ([14]; at 33.0 µM): 74% (active)
growth inhibition ([14]; at 100.0 µM): 98% (active)
growth inhibition [15, 17]: 34%
growth inhibition [15, 18]: 76% (active)
growth inhibition ([15]; at 50.0 µM): 61.7%
growth inhibition ([16]; at 1.2 µM): -19%
growth inhibition ([16]; at 3.7 µM): -11%
growth inhibition ([16]; at 11.0 µM): 6%
growth inhibition ([16]; at 33.0 µM): 81% (active)
growth inhibition ([16]; at 100.0 µM): 97% (active)
